In PubChem BioAssay (Tox21):
Results filed as inconclusive are left out. The source made the active and inactive calls. Unless noted, calls follow the shape of the dose curve; as a rule, active = well fitted curve in the direction sought with a large enough effect in the repeat runs; inconclusive = weak or mixed curves; inactive = no such curve, though single readings can be large; an effect the other way counts as inactive or inconclusive.

Assays:
[1] = qHTS assay for small molecule agonists of the p53 signaling pathway (AID 651631; calls by dose curve; also: nearly all actives have a fitted effect of over 15% in size)
In short: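 Testing took place in human colorectal HCT-116 cells with stable p53RE-driven beta-lactamase. After 16 h of compound exposure at 37 °C, a FRET substrate was added and fluorescence recorded 2 h later.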

[2] = qHTS assay for small molecules that induce genotoxicity in human embryonic kidney cells expressing luciferase-tagged ATAD5 (AID 651632); also: nearly all actives have a fitted effect of over 15% in size; also: potency is read from the fitted curve at half-maximal effect
In short: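 Cells were seeded at 2,000 per well, dosed with compound, and incubated 16 hr at 37C in 5% CO2. Luciferase activity was then quantified after a 30 min room-temperature incubation with Amplite.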

[3] = qHTS assay for small molecule agonists of the p53 signaling pathway - cell viability (AID 651633; calls by dose curve; also: series mostly up to about 83 µM; nearly all actives have a fitted effect of over 30% in size)
In short: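 Viability counter-read: CellTiter-Glo luminescence (30 min, room temperature) in the same p53RE-bla plates. These plates had been exposed to compounds for 16 h at 37 C.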

[4] = qHTS assay for small molecules that induce genotoxicity in human embryonic kidney cells expressing luciferase-tagged ATAD5 - cell viability (AID 651634; calls by dose curve; also: nearly all actives have a fitted effect of over 25% in size)
In short: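 Cells (HEK293T, luciferase-tagged ATAD5) are seeded at 2,000 per well, dosed with compound or DMSO vehicle, and incubated 15.5 hr at 37C and 5% CO2. CellTiter-Fluor is added for 30 min before fluorescence is measured.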

[5] = qHTS assay to test for compound auto fluorescence at 590 nm (red) in HepG2 cells (AID 720674)
In short: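 1 hr compound incubation on HepG2 cells, 37 C, 5% CO2; plate read ex 540 nm / em 590 nm; intensities reported as Rose Bengal sodium equivalents.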

[6] = qHTS assay to test for compound auto fluorescence at 535 nm (green) in HepG2 cells (AID 720675)
[7] = qHTS assay to test for compound auto fluorescence at 460 nm (blue) in HEK293 cells (AID 720678)
In short: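 After cell attachment (4-5 hr, 37C), compounds were pinned onto HEK293 monolayers in 10% dialyzed FBS medium. The blue channel (405/460 nm) was read following overnight culture. Equivalency was calculated against triamterene.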

[8] = qHTS assay to test for compound auto fluorescence at 590 nm (red) in HEK293 cells (AID 720679)
In short: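 Plates of HEK293 cells (10% dialyzed FBS) are treated with 23 nL compound or DMSO vehicle after a 4-5 hr attachment period, incubated overnight at 37C, and read for red fluorescence at 540/590nm.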

[9] = qHTS assay to test for compound auto fluorescence at 535 nm (green) in HEK293 cells (AID 720680)
[10] = qHTS assay to test for compound auto fluorescence at 460 nm (blue) in HEK293 cell free culture (AID 720681)
In short: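 Blue fluorescence (Ex 405/Em 460 nm, triamterene-equivalent) was read immediately after pin transfer of compound or DMSO into medium (DMEM, 10% FBS) without cells.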

[11] = qHTS assay to test for compound auto fluorescence at 535 nm (green) in HEK293 cell free culture (AID 720682)
In short: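 DMEM + 10% FBS, cell-free; cpd or DMSO pinned in; Ex485/Em535 read; output as fluorescein-equivalent signal.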

[12] = qHTS assay to test for compound auto fluorescence at 590 nm (red) in HEK293 cell free culture (AID 720683)
In short: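 Red-channel autofluorescence of compounds in culture medium (DMEM, 10% FBS), no cells, measured at 540/590 nm. Rose Bengal sodium is the reference fluorophore for equivalence.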

[13] = qHTS assay to test for compound auto fluorescence at 590 nm (red) in HepG2 cell free culture (AID 720684)
In short: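 No cells present: MEM + 10% FBS only. Compound pinned in, red label read (540/590 nm). Activity = fluorescence equivalent to Rose Bengal sodium.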

[14] = qHTS assay to test for compound auto fluorescence at 535 nm (green) in HepG2 cell free culture (AID 720686)
[15] = qHTS assay to test for compound auto fluorescence at 460 nm (blue) in HepG2 cells (AID 720687)
In short: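 Blue-channel autofluorescence (Ex/Em 405/460 nm, triamterene-equivalent) was measured after 1 hr compound exposure at 37 C, 5% CO2. Cells were HepG2, plated overnight at 37 C in MEM plus 10% FBS.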

[16] = target: Glucocorticoid receptor (Homo sapiens) (UniProt P04150); experiment: qHTS assay to identify small molecule agonists of the glucocorticoid receptor (GR) signaling pathway (AID 720691; active = well fitted activation curve with a large enough effect in the signal ratio in the repeat runs, not every such curve was filed as active; the % refers to the signal ratio)
Glucocorticoid receptor (Homo sapiens), sequence (P04150 whole entry, looked up): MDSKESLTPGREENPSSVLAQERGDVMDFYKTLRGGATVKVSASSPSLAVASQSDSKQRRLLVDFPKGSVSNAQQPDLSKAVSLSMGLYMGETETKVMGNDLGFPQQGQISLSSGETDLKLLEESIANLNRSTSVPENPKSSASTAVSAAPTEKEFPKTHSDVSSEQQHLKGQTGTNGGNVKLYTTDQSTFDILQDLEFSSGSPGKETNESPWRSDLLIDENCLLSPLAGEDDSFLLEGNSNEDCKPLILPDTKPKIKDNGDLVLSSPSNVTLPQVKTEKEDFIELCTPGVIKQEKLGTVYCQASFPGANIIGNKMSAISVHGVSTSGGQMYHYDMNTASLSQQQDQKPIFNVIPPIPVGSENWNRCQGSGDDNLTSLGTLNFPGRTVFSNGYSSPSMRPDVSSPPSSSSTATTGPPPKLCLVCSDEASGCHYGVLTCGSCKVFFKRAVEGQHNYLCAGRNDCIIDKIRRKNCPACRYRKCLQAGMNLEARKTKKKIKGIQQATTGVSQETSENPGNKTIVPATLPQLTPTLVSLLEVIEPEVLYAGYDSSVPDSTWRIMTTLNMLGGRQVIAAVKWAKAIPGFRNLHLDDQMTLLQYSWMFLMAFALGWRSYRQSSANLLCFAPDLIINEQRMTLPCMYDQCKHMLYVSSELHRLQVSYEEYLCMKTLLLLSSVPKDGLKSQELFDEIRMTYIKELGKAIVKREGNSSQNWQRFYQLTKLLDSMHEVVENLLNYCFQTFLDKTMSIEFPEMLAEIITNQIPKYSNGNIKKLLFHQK
In short: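 Steps: seed GR-bla HeLa cells, incubate 4 h at 37 C/5% CO2; pin-transfer DMSO-dissolved compounds; incubate 18 h at 37 C; add LiveBLAzer B/G FRET substrate; after 2 h at room temperature, measure fluorescence.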

[17] = target: Glucocorticoid receptor (Homo sapiens) (UniProt P04150); experiment: qHTS assay to identify small molecule antagonists of the glucocorticoid receptor (GR) signaling pathway (AID 720692; active = well fitted inhibition curve with a large enough effect in the signal ratio in the repeat runs, not every such curve was filed as active; the % refers to the signal ratio)
In short: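 Antagonism was scored as loss of dexamethasone-driven (5 nM final) reporter signal in HeLa cells bearing a glucocorticoid response element–beta-lactamase construct, after 18 h compound exposure at 37 C and 2 h FRET substrate loading.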

[18] = qHTS assay for small molecule disruptors of the mitochondrial membrane potential - cell viability (AID 720634; calls by dose curve;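 also: human HepG2 liver cancer cells; series mostly up to about 83 µM; nearly all actives have a fitted effect of over 20% in size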)
In short: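 Cytotoxicity was measured by ATP quantitation in HepG2 wells that had first been treated with compound for 1 hr and stained with m-MPI dye; CellTiter-Glo incubation was 30 min at room temperature.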

[19] = qHTS assay to test for compound auto fluorescence at 460 nm (blue) in HepG2 cell free culture (AID 720685)
In short: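 Cell-free plates of MEM plus 10% FBS received 23 nL compound or DMSO vehicle; blue-channel (405/460 nm) intensity scored against triamterene as reference fluorophore.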

[20] = qHTS assay for small molecule disruptors of the mitochondrial membrane potential (AID 720635); also: potency is read from the fitted curve at half-maximal effect
In short: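 Mitochondrial membrane potential tracked with Mito-MPS dye, red aggregates (ex 540/em 590 nm) against green monomers (ex 490/em 535 nm). Compound treatment 1 hr at 37C, dye 30 min in HepG2.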

Measured: Potency

CC(C)CCCCCOC(=O)CS
not listed: [18] | [19] | [20]
inactive: all other assays above

CCCCOC(=O)CC#N
not listed: [6] | [16] | [17] | [20]
inactive: all other assays above

CCOc1ccc(NC(C)=O)cc1N
not listed: [6] | [12] | [15] | [16] | [17] | [20]
inactive: all other assays above

O=C(OCCCCCOC(=O)c1ccccc1)c1ccccc1
not listed: [7] | [10] | [15] | [19] | [20]
inactive: all other assays above

CCc1ccc(C(=O)C(C)CN2CCCCC2)cc1 (configuration not stated)
not listed: [6] | [18]
inactive: all other assays above

OCC(O)c1ccccc1 (configuration not stated)
not listed: [7] | [16] | [17] | [20]
inactive: all other assays above

c1ccc(CCNc2nc(-c3ccccc3)cs2)cc1
active: [2] 3.35 µM | [20] 10.6 µM
not listed: [16] | [17] | [18]
inactive: all other assays above

CC(=O)Nc1cccc(N)c1
not listed: [6] | [10] | [19] | [20]
inactive: all other assays above

C=CC(O)CCCCC (configuration not stated)
not listed: [16] | [17] | [18] | [20]
inactive: all other assays above

Sc1nc(S)nc(S)n1
not listed: [6] | [12] | [16] | [17] | [19] | [20]
inactive: all other assays above

Cc1nc(C)c(C)nc1C
not listed: [12] | [18] | [20]
inactive: all other assays above

C/C=C1\[C@H]2C=C(C)C[C@]1(N)c1ccc(=O)[nH]c1C2
not listed: [7] | [10] | [19] | [20]
inactive: all other assays above

O=C(O)c1ccc2cc(O)ccc2c1
not listed: [6] | [15] | [17] | [20]
inactive: all other assays above

O=C1c2ccccc2C(=O)C1c1ccc2ccccc2n1
active: [2] 0.0762 µM | [20] 0.34 µM
not listed: [18]
inactive: all other assays above

O=c1[nH][nH]c2ccccc12
not listed: [7] | [12] | [16] | [17] | [18]
inactive: all other assays above
